Source: the OligoGym collection

These sequences were tested against LRRC15 (assay: pooled miR-30 sensor sort-seq; sequence = guide strand). Conditions: shRNA.

First: TTCTTGCAGCAGCAACAGCCGA
Second: TCTTGCAGCAGCAACAGCCGAC
The sensor-assay potency score (higher = more potent) of the first is lower: -1.7 for the first, -0.387 for the second.

Going from TTGTTGGACAGGTAGAGTCTCT to TTGAGTTCAGTGATGTGCGTGT, the sensor-assay potency score (higher = more potent) rises from -0.632 to 0.975.

Going from AACAGCAACGTTGACATTGATG to TTGAGCAGGAGCCAGTTGCGGA, the sensor-assay potency score (higher = more potent) rises from -1.31 to -0.932.

First: TTGAGGTTGCTGCACTGGGAGA
Second: TTCTTCTCAATCCTCAGGGCGA
The sensor-assay potency score (higher = more potent) of the first is lower: -1.66 for the first, -1.09 for the second.

Going from TTGGACAGGTAGAGTCTCTGGA to TAACCTAGGCTGGTTGAGCAGG, the sensor-assay potency score (higher = more potent) falls from 0.0615 to -0.94.

Work on TTGCTGAAGACATTGTCGGGTA yielded a sensor-assay potency score (higher = more potent) of 0.015.

What follows are sequences tested against LRRC19 in the same assay as above. Conditions: shRNA.

Compared with TTTGATATTGTAGCTCTGCAGG, TATGTAACTGTCAACTACCGAG is higher in sensor-assay potency score (higher = more potent): -1.09 for the first, -0.747 for the second.

Compared with TTCTGCTTCATGCTCTTCCAGG, TAACTGTCAACTACCGAGGAGT is lower in sensor-assay potency score (higher = more potent): -0.767 for the first, -0.999 for the second.

Compared with TATAGTAACATCTTTCTTGATA, TTATGTAAGATAGTAACCTTGT is higher in sensor-assay potency score (higher = more potent): -0.839 for the first, 0.182 for the second.

Going from TATGTCTGTAGAACTCTTGTGT to TAAACTGTAGTGATCCTGCATT, the sensor-assay potency score (higher = more potent) falls from 0.236 to -0.636.

Compared with TTCATGAATAATTTAGACCTTT, TTACTGTATTTGAACCTGCTTG is lower in sensor-assay potency score (higher = more potent): -0.134 for the first, -0.499 for the second.

TTGATTATGAGGACTCAGCAAA was tested, and the sensor-assay potency score (higher = more potent) was -0.795.

The sequences below were run against LRRC1 in the same assay as above. Conditions: shRNA.

Compared with TTGACAGCACGCTCGTTCCAGG, TTTTCTGTAAGAACTAACTCAG is higher in sensor-assay potency score (higher = more potent): -1.01 for the first, -0.115 for the second.

Going from TTTCTGTAAGAACTAACTCAGT to TAGCTGGAAAAATTGCTCGGGC, the sensor-assay potency score (higher = more potent) rises from -0.926 to -0.498.

Compared with TTGCCTGTGACACCTCTGCAGG, TCTCTTGACAAGTAGGTTCAGA is higher in sensor-assay potency score (higher = more potent): -1.09 for the first, -0.443 for the second.

First: TCTGTTGACAGCACGCTCGTTC
Second: TAGTTTTCCAATGCCATCCGGA
The sensor-assay potency score (higher = more potent) of the first is higher: 0.237 for the first, -0.337 for the second.

First: TTCTTCTAGTCTTCGCAGCTGG
Second: TTCTAGTCTTCGCAGCTGGGTA
The sensor-assay potency score (higher = more potent) of the first is higher: -0.37 for the first, -0.92 for the second.

First: TTTCGTAATTTGACTAGCTGGA
Second: TTTTGTTTGAGTCCAGTCCTTT
The sensor-assay potency score (higher = more potent) of the first is higher: 0.0536 for the first, -0.559 for the second.

What follows are sequences tested against LRRC45 in the same assay as above. Conditions: shRNA.

First: TGACATGCTGGTCATCTCCTGC
Second: TGCAGCTTCCTGCTGCTCCAGC
The sensor-assay potency score (higher = more potent) of the first is higher: -0.943 for the first, -1.24 for the second.

First: TTGAGAGCGTTGATGATGGAGT
Second: TAGACTCCCGCTCTGCAGCTTC
The sensor-assay potency score (higher = more potent) of the first is higher: -0.215 for the first, -0.306 for the second.

Compared with ATGCTGGTCATCTCCTGCCTGG, TGACTGATCTGGTTGTTGCGGA is higher in sensor-assay potency score (higher = more potent): -1.52 for the first, 0.13 for the second.
